# About 760 (36%) of roughly 2,100 compounds were called active. Not all results are given here. A number with no mark means an inactive call.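 Rule for the calls: active = thallium-flux fluorescence traces judged by eye to show enhanced or reduced glutamate response, manual score 1 or -1, so both directions (some results past the limit were not filed as active); inactive = the rest, including fluorescent or raised-baseline compounds.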
# Assay: thallium influx changes without GIRK channels – cell-based, HEK-293 rmGlu8, no GIRK, thallium flux, counter-screen for GIRK activator project, confirmation (AID 623868);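 note: extra codes mark interference with 3 for fluorescent and 4 for baseline rise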
# Details: thallium flux fluorescence, at 10 µM, actives lie on both sides, codes: 1 enhancer, -1 blocker, 0 none, thallium stimulus containing EC20 glutamate
row,Structure (SMILES),manual score
1,O=C(c1ccc(Br)o1)N1CCN(c2ccc3nnc(-c4ccc(F)cc4)n3n2)CC1,-1 (active)
2,NC(=O)c1ccc(Cc2ncc(C(F)(F)F)cc2Cl)s1,0
3,COc1ccc(OC)c(C(=O)c2coc3ccc(O)c(CN4CCOCC4)c23)c1,0
4,S=C(Nc1ccc(Cl)cc1)c1nc2ccccc2[nH]1,1 (active)
5,CCCc1cc(=O)n2[nH]c(-c3ccc(Br)cc3)cc2n1,0
6,CCOC(=O)c1c(NC(=O)C2C3C=CC(C3)C2C(=O)O)sc2c1CCC(CC)C2 (centres undefined),0
7,CCOC(=O)CSc1cccc2cccnc12,1 (active)
8,CC(C)CNC(=S)NNC(=O)c1csc2c1CCC(C)C2 (centres undefined),0
9,CCN(CC)c1cnn(C/C(=N\OC)c2ccc(Cl)cc2)c(=O)c1Br,-1 (active)
10,c1ccc(-c2nnc3ccc(N4CCCC4)nn23)cc1,-1 (active)
11,Cc1cccc(NC(=S)NNC(=O)c2csc3c2CCC(C)C3)c1 (centres undefined),1 (active)
12,N#CC(C#N)=C1C=C2C=C(N3CCCCCC3)CCC2CC1 (centres undefined),3
13,CC(=O)c1ccc(N2CCCC2)c(F)c1,0
14,O=C(CC(=O)c1cc(Cl)ccc1O)c1ccccc1,1 (active)
15,Oc1c(C=NCc2ccncc2)sc2ccccc12,0
16,CCc1nnc(NS(=O)(=O)c2ccc(NC(=S)NC(=O)c3ccccc3)cc2)s1,0
17,CC1CN(C2CC(C)(C)NC(C)(C)C2)CCC1=O (centres undefined),0
18,Cc1ccc(/C=N/Nc2nc(Cl)c(Cl)cc2Cl)s1,1 (active)
19,CC1CCC/C(=N\NC(=O)COc2ccc(Cl)cc2Cl)C1 (centres undefined),0
20,CCOC(=O)c1c(NS(=O)(=O)c2cccc(OC)c2)sc2c1CCC2,1 (active)
21,CC1(C)CC(c2nc(-c3ccc(Br)cc3)cs2)CCS1 (centres undefined),0
22,Cc1ccc(NC(=O)C(c2ccccc2)C2CCCC2)cc1 (centres undefined),0
23,Cc1cccc(OCC(=O)NC(=S)N2CCCc3ccccc32)c1,1 (active)

row,Structure (SMILES),manual score
1,CN1CCN(CC(=O)N2c3ccccc3C(C)(c3ccccc3)CC2(C)C)CC1 (centres undefined),0
2,O=C(N/N=C1\CCCc2ccccc21)c1ccc([N+](=O)[O-])cc1,1 (active)
3,COc1ccc(C/C(C)=N/NC(=S)Nc2ccccc2)cc1,1 (active)
4,Cc1ccc(/C=N/NC(=S)N2CCOCC2)cc1,1 (active)
5,Cc1cccc(-n2c(-c3csc(C(C)C)c3)n[nH]c2=S)c1,1 (active)
6,CC(C)Oc1ccccc1C1Nc2ccccc2C(=O)N1c1ccc2c(c1)OCCO2 (centres undefined),0
7,COc1ccc(C(=O)N2C(=S)NC(=O)/C2=C\c2ccc(C)cc2)cc1,0.5
8,CSc1nc(N2CCOCC2)c2c(c1C#N)CC(C)(C)OC2,0
9,CCCCNC(=S)N/N=C1\C(=O)c2cccc3cccc1c23,1 (active)
10,CC(C)CNC(=S)Nc1ccc(Oc2ccccc2)cc1,0
11,Cc1sc2nc(C(C)C)nc(SCC(=O)N3c4ccccc4CC3C)c2c1C (centres undefined),1 (active)
12,CC(C)CCOP(=O)(c1ccc(N(C)C)cc1)C(O)c1ccccn1 (centres undefined),0
13,Cc1cc2c(cc1C)NC(c1c(C)n(C)n(-c3ccccc3)c1=O)C1=C(CC(C)(C)CC1=O)N2 (centres undefined),3
14,CCn1c(=NC(=O)CSC(C)=O)sc2ccccc21,1 (active)
15,S=C(N/N=C/c1ccc(Cl)cc1)N1CCOCC1,1 (active)
16,CCCCOC(=O)c1ccc(NC(=S)NC(=O)c2c(Cl)cnn2C)cc1,0.5
17,O=C(CCn1c(=O)oc2ccccc21)N1CCN(c2ccccc2Cl)CC1,0
18,O=C1CN(C(=O)CSc2nc3ccccc3c(=O)n2Cc2ccc(F)cc2)c2ccccc2N1,1 (active)
19,CCC1c2ccc(C)n2CCN1C(=O)Nc1ccccc1C(=O)OC (centres undefined),0
20,Cc1c(C(=O)O)sc2nc3n(c(=O)c12)CCC(C)CC3 (centres undefined),0
21,CCCCCCc1cc2cc(C(=O)NC)c(=N)oc2cc1O,3
22,CC(C)C(=O)Nc1cccc(NC(=O)c2cc3ccccc3o2)c1,0
23,CCOC(=O)CN(C(=O)CSc1nnc(Cc2ccccc2)n1-c1ccc(C)cc1)c1ccccc1,0

row,Structure (SMILES),manual score
1,Cc1ccc(N=C2CCCN2Cc2ccccc2)c(C#N)c1,-1 (active)
2,CCCOc1cccc(C(=O)NC(=S)Nc2cccc(C(F)(F)F)c2)c1,1 (active)
3,Cc1c(Cl)cccc1NC(=S)/C(=C(\[O-])c1ccc(Cl)s1)[n+]1ccccc1,0
4,S=C(NCCc1ccccc1)Nc1ccc(Cl)cc1Cl,0
5,O=C(NNC(=O)c1cccnc1SCc1cccc([N+](=O)[O-])c1)c1ccccn1,1 (active)
6,Fc1cccc2sc(Nc3nnc(-c4ccccc4)o3)nc12,1 (active)
7,CC(=O)c1cccc(NC(=O)C2CCCN2S(=O)(=O)c2cccc3cccnc23)c1 (centres undefined),0
8,O=C(NC(=S)NCc1ccc(-c2nc3ccccc3s2)cc1)c1ccco1,1 (active)
9,O=C(NNS(=O)(=O)c1cc(Cl)cc(Cl)c1)c1sccc1-n1cccc1,0
10,COc1ccc(OCC(=O)NC(=S)Nc2ccc(N3CCOCC3)c(Cl)c2)cc1,0
11,Cc1cc(/C=c2/sc3nc4ccccc4n3c2=O)c(C)n1-c1ccccn1,0
12,S=C1NC2=C(CCCC2)C2(CCCCC2)N1,0
13,O=C(Nc1ccc(N2CCCCC2)c(Cl)c1)c1ncn[nH]1,0
14,Cc1c(NC(=S)NC(NC(=O)CC(C)C)C(Cl)(Cl)Cl)c(=O)n(-c2ccccc2)n1C (centres undefined),0
15,O=C(Nc1nc(=O)c2ccccc2s1)c1ccccc1,1 (active)
16,COC(=O)c1ccc2c(=O)n(C3CCCCC3)c(SCC#N)nc2c1,0
17,CC1(C)CC(=O)C2=C(C1)OC(/N=C/N1CCOCC1)=C(C#N)C2c1ccccc1 (centres undefined),-1 (active)
18,CCCC(=O)Nc1ccc(NC(=O)C23CC4CC(CC(C4)C2)C3)cn1,0
19,COc1ccccc1OCC(O)Cn1c(=N)n(Cc2ccccc2)c2ccccc21 (centres undefined),0
20,C=CCNC(=S)Nc1sc2c(c1C(=O)OCC)CC(C(C)C)OC2 (centres undefined),1 (active)
21,COc1cc(OC)cc(C(=O)NC(=S)NCCc2ccccc2)c1,0
22,O=C(Nc1ccc(CN2CCOCC2)cc1)c1cc2ccccn2n1,0
23,CCOc1cc(/C=N/NC(=O)CNc2cccc(C)c2)ccc1OC(=O)c1ccccc1,0
